Laboratory results from PubChem BioAssay (EPA / NIEHS).
Records with an inconclusive call do not appear. Activity calls are given as the source filed them. The calls were made as follows: active = hit-call score of the fitted dose curve at least 0.9, where 1 is the maximum; inconclusive = response in the unintended direction; inactive = score below 0.9.

Key:
[1] = Tanguay_ZF_120hpf_JAW_legacy: (Legacy) Oregon State University Tanguay Lab 120 Hour Post-fertilization zebrafish Assay for Jaw Malformation (AID 2283638);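 as to AC50: active means more embryos with jaw malformation than DMSO controls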
Procedure, shortened: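 Binary jaw-malformation calls at 120 hpf by brightfield imaging; DMSO (0.64% v/v) = baseline. Embryos: 5D wild-type, pronase-dechorionated, one per well from 6 hpf, static exposure, 28C, sealed, dark.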

[2] = Tanguay_ZF_120hpf_OTIC_legacy: (Legacy) Oregon State University Tanguay Lab 120 Hour Post-fertilization zebrafish Assay for Otic Vesicle Malformation (AID 2283639)
Procedure, shortened: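 Embryos from 5D wild-type adults exposed in plates; DMSO 0.64% v/v final. Sealed, light-protected, 28C, static to 120 hpf. Otic vesicle malformation recorded as binary endpoint; gain-of-signal fitted vs DMSO.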

[3] = Tanguay_ZF_120hpf_BRAI_legacy: (Legacy) Oregon State University Tanguay Lab 120 Hour Post-fertilization zebrafish Assay for Brain Malformation (AID 2283641)
Procedure, shortened: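 Read-out: binary brain morphology call at 120 hpf (brightfield), fitted in gain-of-signal direction vs DMSO. Wild-type Tropical 5D embryos, static exposure, 28C, 0.64% DMSO final; 5uM trimethyltin chloride as positive control.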

[4] = Tanguay_ZF_120hpf_SOMI_legacy: (Legacy) Oregon State University Tanguay Lab 120 Hour Post-fertilization zebrafish Assay for Somite Malformation (AID 2283647)
Procedure, shortened: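 Binary brightfield scoring of somite defects at 120 hpf in 5D wild-type larvae; one dechorionated embryo per well, static exposure from 6 hpf, 28C, sealed and dark. Final DMSO 0.64%; trimethyltin chloride 5uM positive control.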

[5] = Tanguay_ZF_120hpf_PFIN_legacy: (Legacy) Oregon State University Tanguay Lab 120 Hour Post-fertilization zebrafish Assay for Pectoral Fin Malformation (AID 2283648);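 also: each larva judged yes or no for fin defect by brightfield with dead larvae skipped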
Procedure, shortened: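 Tropical 5D wild-type embryos, dechorionated with pronase at 4 hpf, were placed singly in wells at 6 hpf and statically exposed until 120 hpf at 28C, sealed and dark, with 0.64% (vol/vol) final DMSO; pectoral fin malformation scored present/absent.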

[6] = Tanguay_ZF_120hpf_CFIN_legacy: (Legacy) Oregon State University Tanguay Lab 120 Hour Post-fertilization zebrafish Assay for Caudal Fin Malformation (AID 2283649)
Procedure, shortened: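 Dechorionated 5D wild-type zebrafish, static exposure 6–120 hpf, 28C, sealed and dark, 0.64% v/v DMSO final. Binary fin-malformation call at 120 hpf, brightfield; gain of signal vs DMSO baseline.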

[7] = Tanguay_ZF_120hpf_PIG_legacy: (Legacy) Oregon State University Tanguay Lab 120 Hour Post-fertilization zebrafish Assay for Pigmentation Malformation (AID 2283650)
Procedure, shortened: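 Tropical 5D wild-type zebrafish embryos, dechorionated with pronase at 4 hpf, were exposed singly from 6 hpf to 120 hpf statically at 28C in sealed, dark plates with 0.64% DMSO; pigmentation scored present/absent by brightfield microscopy, fitted against DMSO.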

[8] = Tanguay_ZF_120hpf_CIRC_legacy: (Legacy) Oregon State University Tanguay Lab 120 Hour Post-fertilization zebrafish Assay for Circulatory Malformation (AID 2283651)
Procedure, shortened: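 Read-out: presence or absence of circulatory malformation at 120 hpf, scored by brightfield microscopy, fitted in the gain-of-signal direction against DMSO baseline. Wild-type 5D larvae were exposed from 6 hpf after enzymatic chorion removal.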

[9] = Tanguay_ZF_120hpf_SWIM_legacy: (Legacy) Oregon State University Tanguay Lab 120 Hour Post-fertilization zebrafish Assay for Swim Bladder Malformation (AID 2283654);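 also: swim bladder malformation in each larva scored yes or no under brightfield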
Procedure, shortened: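 Dechorionated Tropical 5D wild-type embryos, placed singly from 6 hpf, were statically exposed at 28C to 120 hpf with 0.64% DMSO final; swim bladder malformation was scored present/absent by brightfield microscopy, gain of signal relative to DMSO controls.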

[10] = Tanguay_ZF_120hpf_NC_legacy: (Legacy) Oregon State University Tanguay Lab 120 Hour Post-fertilization zebrafish Assay for Notochord and Tail Malformation (AID 2283656)
Procedure, shortened: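 Dechorionated Tropical 5D wild-type zebrafish embryos, one per well from 6 hpf, statically exposed to 120 hpf at 28C in 0.64% DMSO final. Notochord distortion scored present/absent by brightfield; dead embryos excluded.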

[11] = system: Thyroperoxidase (TPO), gene 54314; assay: CCTE_Simmons_AUR_rTPO: CCTE's Amplex UltraRed Assay for Thyroperoxidase (TPO) Inhibition, Simmons Lab (AID 2283662);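 also: potency for loss of signal meaning inhibition of peroxidase activity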
Procedure, shortened: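 Rat thyroid microsomes (5 ug protein) were incubated with test compound (8 concentrations, 5 nM–87.5 uM final, 0.5% DMSO), 25 uM Amplex UltraRed and 300 uM H2O2 in 200 mM phosphate buffer for 30 min at 37C in the dark; fluorescence read at 544/590 nm.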

[12] = CCTE_Simmons_CellTiterGLO_HEK293T: Viability Assessment in CCTE's Assays for Thyroperoxidase (TPO) Inhibition, Simmons Lab (AID 2283665);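 as to AC50: cells exposed to compound for 24 h before readout; actives reduce ATP signal below DMSO vehicle meaning cytotoxicity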
Procedure, shortened: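 HEK293T, 10 000 cells/well, DMEM + 1% FBS; 8-pt titration 5 nM–87.5 uM [final], 0.5% DMSO; 24 hr, 37C, 5% CO2; CellTiter-Glo luminescence; n=3 biological replicates.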

[13] = Tanguay_ZF_120hpf_PE_legacy: (Legacy) Oregon State University Tanguay Lab 120 Hour Post-fertilization zebrafish Assay for Pericardial Edema (AID 2283640);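 as to AC50: potency for increased incidence of pericardial edema versus DMSO baseline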
Procedure, shortened: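 Static waterborne exposure, 5D wild-type embryos, 28C, to 120 hpf; final DMSO 0.64% (vol/vol). Binary PE call at 120 hpf by brightfield; fitted upward vs DMSO baseline. 5uM trimethyltin chloride as positive control.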

[14] = Tanguay_ZF_120hpf_TRUN_legacy: (Legacy) Oregon State University Tanguay Lab 120 Hour Post-fertilization zebrafish Assay for Truncated Body (AID 2283655)
Procedure, shortened: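 Whole-embryo zebrafish screen: dechorionated 5D embryos, static exposure 6–120 hpf, 28C, sealed foil-covered plates, 0.64% DMSO. Binary truncation call; gain of signal versus DMSO baseline.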

[15] = Tanguay_ZF_120hpf_TR_legacy: (Legacy) Oregon State University Tanguay Lab 120 Hour Post-fertilization zebrafish Assay for Touch Response (AID 2283667)
Procedure, shortened: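 Tropical 5D wild-type zebrafish embryos were exposed statically in sealed, foil-covered plates at 28C until 120 hpf, with 0.64% (vol/vol) final DMSO. Touch response was scored as present or absent; embryos that died were not scored.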

Measured: AC50

Oc1ccc2ccccc2c1
active: [1] 38.2 µM | [2] 47.3 µM | [3] 10.3 µM | [6] 10.4 µM | [7] 12.9 µM | [11] 3.13 µM
not listed: [13] | [14] | [15]
inactive: all other assays above

Clc1cc(Cl)c2c(c1)N=C1CCCCCN1C2
active: [13] 24.9 µM
not listed: [11] | [12] | [14] | [15]
inactive: all other assays above

O=C=NCCCCCCN=C=O
inactive: [1] | [2] | [13] | [3] | [6] | [8] | [14]

O=c1[nH]sc2ccccc12
not listed: [11] | [12] | [13]
inactive: all other assays above

CN(C[C@@H](CC[N+]12CCC(C3CCCCC3)(CC1)CC2)c1ccc(Cl)c(Cl)c1)C(=O)c1cc(C(F)(F)F)cc(C(F)(F)F)c1
active: [11] 43.8 µM | [12] 9.54 µM
not listed: [7] | [10]
inactive: all other assays above

CCCCOC(=O)c1ccc(O)cc1
active: [1] 29.5 µM | [2] 46.5 µM | [3] 11.1 µM | [4] 63.7 µM | [5] 46.5 µM | [6] 50.2 µM | [7] 36.9 µM | [8] 40.3 µM | [9] 46 µM
inactive: [10]

CCO[Si](CCCNC(N)=O)(OCC)OCC
not listed: [6] | [11] | [12] | [14] | [15]
inactive: all other assays above

O=c1c(-c2ccc(O)cc2)coc2cc(O)cc(O)c12
active: [11] 3.6 µM
not listed: [12] | [13] | [15]
inactive: all other assays above

CCOC(=O)O[C@H](C)OC(=O)c1ccc2c(c1)cc(C(=O)NC1CCN(C(C)C)CC1)n2Cc1cc(-c2ccc(Cl)s2)on1
active: [1] 47.6 µM | [11] 9.93 µM | [12] 2.11 µM
not listed: [9] | [14] | [15]
inactive: all other assays above

CCCCOC(=O)CC(CC(=O)OCCCC)(OC(C)=O)C(=O)OCCCC
not listed: [4] | [6] | [10] | [11] | [12] | [15]
inactive: all other assays above
